{
  "source": "PubChem BioAssay (NCATS)",
  "note": "Records with an inconclusive call do not appear. Activity calls are given as the source filed them. The call rests on the fitted dose curve; in most records, active means well fitted inhibition curve with a large enough effect; inconclusive means small, poorly fitted or top-dose-only effect; inactive means no such curve, though single readings can be large or run the other way. Potency means the concentration at half of the fitted maximal effect.",
  "data": [
    {"assay": "qHTS Screen of the MIPE 4.0 Collection Against Ewings Sarcoma (TC71) (AID 1259253); further: nearly all actives have a fitted effect of over 40% in size", "settings": "TC71 Ewing sarcoma viability, CellTiter-Glo, 48 h; series mostly up to 45.8 µM", "outline": "(§1)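 Measured: ATP luminescence (CellTiter-Glo) 10 min after reagent addition, following 48 h drug treatment. Relative luciferase units converted to percent activity, with no-cell wells as full and DMSO wells as zero inhibition.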", "values": [
      {"molecule": "CCCCc1nc2cc(C=CC(=O)NO)ccc2n1CCN(CC)CC", "Potency": "372 nM (active)"},
      {"molecule": "COc1cc2c(Oc3ccc(NC(=O)C4(C(=O)Nc5ccc(F)cc5)CC4)cc3F)ccnc2cc1OCCCN1CCOCC1", "Potency": "3320 nM (active)"},
      {"molecule": "COc1cc2ncnc(Nc3ccc(F)c(Cl)c3)c2cc1NC(=O)C=CCN1CCCCC1", "Potency": "2090 nM (active)"},
      {"molecule": "Nc1cc(C(F)(F)F)c(-c2cc(N3CCOCC3)nc(N3CCOCC3)n2)cn1", "Potency": "1050 nM (active)"},
      {"molecule": "CC1(C)CCC(c2ccc(Cl)cc2)=C(CN2CCN(c3ccc(C(=O)NS(=O)(=O)c4ccc(N[C@H](CCN5CCOCC5)CSc5ccccc5)c(S(=O)(=O)C(F)(F)F)c4)cc3)CC2)C1", "Potency": "18700 nM (active)"},
      {"molecule": "CCS(=O)(=O)c1cccc(-c2cc(C(=O)NC3CCN(C)CC3)c(C)c3[nH]c4ncc(C)cc4c23)c1", "Potency": "3320 nM (active)"},
      {"molecule": "O=C(O)CCCc1c[nH]c2ccccc12", "Potency": "inactive"},
      {"molecule": "CCn1cc(-c2ccnc3[nH]c(-c4cccc(CN(C)C)c4)cc23)c(-c2ccc(NC(=O)N(C)C)cc2)n1", "Potency": "3720 nM (active)"},
      {"molecule": "CN1CCC(CNc2ccc3ncc(-c4cccc(OC(F)(F)F)c4)n3n2)CC1", "Potency": "16600 nM (active)"},
      {"molecule": "Nc1nccc(Oc2ccc(NC(=O)c3c[nH]cc(-c4ccc(F)cc4)c3=O)cc2F)c1Cl", "Potency": "2960 nM (active)"},
      {"molecule": "Cc1cc(Nc2cc(N3CCN(C)CC3)nc(Sc3ccc(NC(=O)C4CC4)cc3)n2)n[nH]1", "Potency": "6620 nM (active)"},
      {"molecule": "CNC(=O)c1ccc(N2C(=S)N(c3cnc(C#N)c(C(F)(F)F)c3)C(=O)C23CCC3)cc1F", "Potency": "2960 nM (active)"},
      {"molecule": "CC(C)c1noc(N2CCC(COc3ccc(-c4ccc(S(C)(=O)=O)cc4)nc3)CC2)n1", "Potency": "inactive"},
      {"molecule": "Cn1cc(-c2ccncc2)c(-c2ccc(OCc3ccc4ccccc4n3)cc2)n1", "Potency": "16600 nM (active)"},
      {"molecule": "C=CC(=O)Nc1cccc(Oc2nc(Nc3ccc(N4CCN(C)CC4)cc3OC)ncc2Cl)c1", "Potency": "7.4 nM (active)"},
      {"molecule": "COC(=O)C[C@](O)(CCCC(C)(C)O)C(=O)O[C@@H]1C(OC)=C[C@]23CCCN2CCc2cc4c(cc2[C@H]13)OCO4", "Potency": "inactive"},
      {"molecule": "Cc1[nH]c2ccccc2c1CCNCc1ccc(C=CC(=O)NO)cc1", "Potency": "83.3 nM (active)"},
      {"molecule": "O=C(Nc1cn[nH]c1-c1nc2ccc(CN3CCOCC3)cc2[nH]1)NC1CC1", "Potency": "7430 nM (active)"},
      {"molecule": "CC(C)(C)c1cnc(CSc2cnc(NC(=O)C3CCNCC3)s2)o1", "Potency": "187 nM (active)"},
      {"molecule": "CC(=O)SC[C@@H](C)C(=O)N1CCC[C@H]1C(=O)N[C@@H](Cc1ccccc1)C(=O)O", "Potency": "inactive"},
      {"molecule": "COc1cccc2c(NCc3ccccc3)nc(-n3c(N)nc4ccccc43)nc12", "Potency": "8330 nM (active)"},
      {"molecule": "CCN1CCN(Cc2ccc(-c3cc4c(N[C@H](C)c5ccccc5)ncnc4[nH]3)cc2)CC1", "Potency": "5.3 nM (active)"},
      {"molecule": "CCC[C@H](NC(=O)C(C#N)=Cc1cccc(Br)n1)c1ccccc1", "Potency": "7430 nM (active)"},
      {"molecule": "O=C(C=Cc1c(C(=O)O)[nH]c2cc(Cl)cc(Cl)c12)Nc1ccccc1", "Potency": "inactive"},
      {"molecule": "c1nc2nc(Nc3ccc(N4CCOCC4)cc3)nc(NC3CCCCC3)c2[nH]1", "Potency": "2640 nM (active)"},
      {"molecule": "COC(=O)Nc1nc2ccc(C(=O)c3ccc(F)cc3)cc2[nH]1", "Potency": "1050 nM (active)"},
      {"molecule": "Cc1ccc(NC(=O)C2(c3ccc4c(c3)OC(F)(F)O4)CC2)nc1-c1cccc(C(=O)O)c1", "Potency": "37.2 nM (active)"}
    ]},
    {"assay": "qHTS Screen of the MIPE 4.0 Collection Against Ewings Sarcoma (EW8) (AID 1259255); further: nearly all actives have a fitted effect of over 35% in size", "settings": "EW8 Ewing sarcoma viability, CellTiter-Glo, 48 h; series mostly up to 45.8 µM", "outline": "as §1", "values": [
      {"molecule": "CCCCc1nc2cc(C=CC(=O)NO)ccc2n1CCN(CC)CC", "Potency": "469 nM (active)"},
      {"molecule": "COc1cc2c(Oc3ccc(NC(=O)C4(C(=O)Nc5ccc(F)cc5)CC4)cc3F)ccnc2cc1OCCCN1CCOCC1", "Potency": "1320 nM (active)"},
      {"molecule": "COc1cc2ncnc(Nc3ccc(F)c(Cl)c3)c2cc1NC(=O)C=CCN1CCCCC1", "Potency": "4690 nM (active)"},
      {"molecule": "Nc1cc(C(F)(F)F)c(-c2cc(N3CCOCC3)nc(N3CCOCC3)n2)cn1", "Potency": "590 nM (active)"},
      {"molecule": "CC1(C)CCC(c2ccc(Cl)cc2)=C(CN2CCN(c3ccc(C(=O)NS(=O)(=O)c4ccc(N[C@H](CCN5CCOCC5)CSc5ccccc5)c(S(=O)(=O)C(F)(F)F)c4)cc3)CC2)C1", "Potency": "29600 nM (active)"},
      {"molecule": "C[C@]1(CO)CN(c2cc(C(=O)Nc3ccc4c(c3)-c3c(c(C(N)=O)nn3-c3ccc(F)cc3)CC4)c(Cl)cn2)C[C@@]1(C)CO", "Potency": "16600 nM (active)"},
      {"molecule": "CCS(=O)(=O)c1cccc(-c2cc(C(=O)NC3CCN(C)CC3)c(C)c3[nH]c4ncc(C)cc4c23)c1", "Potency": "118 nM (active)"},
      {"molecule": "Nc1ccc(C(=O)c2cc3c(ccc4ccccc43)[nH]2)cc1", "Potency": "1870 nM (active)"},
      {"molecule": "O=C(O)CCCc1c[nH]c2ccccc12", "Potency": "inactive"},
      {"molecule": "CCn1cc(-c2ccnc3[nH]c(-c4cccc(CN(C)C)c4)cc23)c(-c2ccc(NC(=O)N(C)C)cc2)n1", "Potency": "46.9 nM (active)"},
      {"molecule": "Cn1c(=O)n(-c2ccc(C(C)(C)C#N)cc2)c2c3cc(-c4cnc5ccccc5c4)ccc3ncc21", "Potency": "29.6 nM (active)"},
      {"molecule": "CN1CCC(CNc2ccc3ncc(-c4cccc(OC(F)(F)F)c4)n3n2)CC1", "Potency": "10500 nM (active)"},
      {"molecule": "Nc1nccc(Oc2ccc(NC(=O)c3c[nH]cc(-c4ccc(F)cc4)c3=O)cc2F)c1Cl", "Potency": "743 nM (active)"},
      {"molecule": "Cc1cc(Nc2cc(N3CCN(C)CC3)nc(Sc3ccc(NC(=O)C4CC4)cc3)n2)n[nH]1", "Potency": "296 nM (active)"},
      {"molecule": "CNC(=O)c1ccc(N2C(=S)N(c3cnc(C#N)c(C(F)(F)F)c3)C(=O)C23CCC3)cc1F", "Potency": "8330 nM (active)"},
      {"molecule": "CC(C)c1noc(N2CCC(COc3ccc(-c4ccc(S(C)(=O)=O)cc4)nc3)CC2)n1", "Potency": "inactive"},
      {"molecule": "C[C@]12CC[C@H](O)CC1=CCC1C2CC[C@]2(C)C(n3cnc4ccccc43)=CCC12", "note": "(some centres not stated)", "Potency": "inactive"},
      {"molecule": "Cn1cc(-c2ccncc2)c(-c2ccc(OCc3ccc4ccccc4n3)cc2)n1", "Potency": "20900 nM (active)"},
      {"molecule": "O=C(O)C1(Cc2cccc(Nc3nccs3)n2)CCC(Oc2cccc(Cl)c2F)CC1", "note": "(configuration not stated)", "Potency": "743 nM (active)"},
      {"molecule": "C=CC(=O)Nc1cccc(Oc2nc(Nc3ccc(N4CCN(C)CC4)cc3OC)ncc2Cl)c1", "Potency": "20.9 nM (active)"},
      {"molecule": "COC(=O)C[C@](O)(CCCC(C)(C)O)C(=O)O[C@@H]1C(OC)=C[C@]23CCCN2CCc2cc4c(cc2[C@H]13)OCO4", "Potency": "inactive"},
      {"molecule": "CCOc1cc2ncc(C#N)c(Nc3ccc(F)c(Cl)c3)c2cc1NC(=O)C=CCN(C)C", "Potency": "132 nM (active)"},
      {"molecule": "Cc1[nH]c2ccccc2c1CCNCc1ccc(C=CC(=O)NO)cc1", "Potency": "93.5 nM (active)"},
      {"molecule": "O=C(Nc1cn[nH]c1-c1nc2ccc(CN3CCOCC3)cc2[nH]1)NC1CC1", "Potency": "33.2 nM (active)"},
      {"molecule": "CC(C)(C)c1cnc(CSc2cnc(NC(=O)C3CCNCC3)s2)o1", "Potency": "148 nM (active)"},
      {"molecule": "CCN1CCN(CC(=O)Nc2ccc(-c3cccc4c(=O)cc(N5CCOCC5)oc34)c3sc4ccccc4c23)CC1", "Potency": "16600 nM (active)"},
      {"molecule": "CC(=O)SC[C@@H](C)C(=O)N1CCC[C@H]1C(=O)N[C@@H](Cc1ccccc1)C(=O)O", "Potency": "inactive"},
      {"molecule": "COc1cccc2c(NCc3ccccc3)nc(-n3c(N)nc4ccccc43)nc12", "Potency": "8330 nM (active)"},
      {"molecule": "CCN1CCN(Cc2ccc(-c3cc4c(N[C@H](C)c5ccccc5)ncnc4[nH]3)cc2)CC1", "Potency": "33.2 nM (active)"},
      {"molecule": "CCC[C@H](NC(=O)C(C#N)=Cc1cccc(Br)n1)c1ccccc1", "Potency": "6620 nM (active)"},
      {"molecule": "O=C(C=Cc1c(C(=O)O)[nH]c2cc(Cl)cc(Cl)c12)Nc1ccccc1", "Potency": "inactive"},
      {"molecule": "COc1ccc(OC)c(-c2nnc3ccc(-c4ccc(OC)c(O[C@@H]5CCOC5)c4)nn23)c1", "Potency": "11800 nM (active)"},
      {"molecule": "c1nc2nc(Nc3ccc(N4CCOCC4)cc3)nc(NC3CCCCC3)c2[nH]1", "Potency": "2350 nM (active)"},
      {"molecule": "COC(=O)Nc1nc2ccc(C(=O)c3ccc(F)cc3)cc2[nH]1", "Potency": "662 nM (active)"},
      {"molecule": "Cc1ccc(NC(=O)C2(c3ccc4c(c3)OC(F)(F)O4)CC2)nc1-c1cccc(C(=O)O)c1", "Potency": "46.9 nM (active)"}
    ]}
  ]
}
